Several values for one entry are separate records, joined by “and”; a condition that tells them apart may be missing. Equal values may be shown once. About 79,000 compounds went through this panel and 15% of them were active in at least one assay; those are over-represented in the sample as a whole. Activity calls are given as the source filed them. Rule as the data show it: active = growth inhibition above about 70%; inactive = the rest. Where a SMILES comes first, the peptide text is derived from it. [ ]: non-standard residue; d: D form. The star is where a group is joined. ξ: configuration not given here. ξF = NC(Cc1ccccc1)C(=O)O; Cbz = O=C(OCc1ccccc1)*; Aib = CC(C)(N)C(=O)O
Assays:
[1] = NCI Yeast Anticancer Drug Screen. Data for the rad50 strain (AID 155);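 also: 0% = growth of vehicle-only cultures of the same strain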; details: S. cerevisiae rad50 strain growth inhibition, hits give high values; at 50.0 µM unless noted
Method in brief: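 A DNA repair-deficient yeast mutant serves as the test organism; compound-induced growth inhibition is calculated against vehicle-treated cells.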

[2] = NCI Yeast Anticancer Drug Screen. Data for the mec2-1 strain (AID 157); details: S. cerevisiae mec2-1 strain, hits give high values; at 50.0 µM unless noted
Method in brief: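 Vehicle-treated cultures served as reference for growth inhibition of compound-exposed mec2-1 yeast.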

[3] = NCI Yeast Anticancer Drug Screen. Data for the sgs1 mgt1 strain (AID 161);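 also: 0% = growth of cultures given vehicle only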; details: S. cerevisiae sgs1 mgt1 strain, hits give high values; at 50.0 µM unless noted
Method in brief: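 Test agents were incubated with a DNA-repair-mutant yeast strain. Growth was then read and compared against vehicle-treated controls.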

[4] = NCI Yeast Anticancer Drug Screen. Data for the cln2 rad14 strain (AID 165);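 also: 0% = growth equal to vehicle treated cultures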; details: S. cerevisiae cln2 rad14 strain, hits give high values; at 50.0 µM unless noted
Method in brief: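 Each compound was tested on cln2 rad14 yeast. Inhibition of growth was calculated against vehicle-exposed controls.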

[5] = NCI Yeast Anticancer Drug Screen. Data for the bub3 strain (AID 167); details: S. cerevisiae bub3 mutant strain, hits give high values; at 50.0 µM unless noted
Method in brief: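 Inhibition values come from growth of compound-treated mutant yeast normalised to vehicle-treated controls.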

[6] = NCI Yeast Anticancer Drug Screen. Data for the mlh1 rad18 strain (AID 175); details: S. cerevisiae mlh1 rad18 strain growth inhibition, hits give high values; at 50.0 µM unless noted
Method in brief: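 Vehicle-treated cultures served as the reference for growth inhibition in a yeast strain carrying DNA damage repair alterations exposed to each compound.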

Measured: growth inhibition

NCC(=O)NC(Cc1c[nH]c2ccccc12)C(=O)O (stereo not drawn)
inactive: [1] 7.85% and -4.8% | [2] -4.65% and 1.4% | [3] 7.45% and -7.4% | [4] -0.8% and 13.8% | [5] 26.8% and -10% | [6] -0.75% and -5.4%

O=C(c1cccc(C(=O)N2CCOCC2)n1)N1CCOCC1
inactive: [1] -9.95% | [2] 17.1% | [3] -3.5% | [4] -19.4% | [5] 5.15% | [6] 7.15%

CCc1cc(N(C)C)ccc1N=Nc1ccc([N+](=O)[O-])cc1
inactive: [1] 43.8% | [2] 9.65% | [3] 13.5% | [4] -26.1% | [5] 9.1% | [6] 28.9%

C(CCCC1CO1)CCC1CO1 (stereo not drawn)
inactive: [1] 24.5% | [2] 18.3% | [3] 17.7% | [4] -36.5% | [5] 11.1% | [6] 7.65%

COC(=O)CC(NC(=O)OCc1ccccc1)C(=O)NCC(=O)Oc1ccc([N+](=O)[O-])cc1 (stereo not drawn)
inactive: [1] 21.1% | [2] 11.8% | [3] 12.2% | [4] 12.2% | [5] 5.75% | [6] 8.5%

O=S1(=O)C(=C(c2ccccc2)c2ccccc2)S(=O)(=O)c2ccccc21
inactive: [1] 39.7% | [2] 13.3% | [3] 13.9% | [4] 23.9% | [5] -6.55% | [6] 29.1%

O=c1[nH]c(=O)c2[nH]c(Br)nc2[nH]1
inactive: [1] 2.35% | [2] -4.3% | [3] -12.7% | [4] 0.2% | [5] -8.45% | [6] 3.85%

Cc1nc2[nH]c(=O)[nH]c(=O)c2s1
inactive: [1] -5.65% | [2] 4.15% | [3] -1.25% | [4] -6.6% | [5] -10.8% | [6] -2.35%

COC(=O)C(C)(C)NC(=O)C(Cc1ccccc1)NC(=O)C(C)(C)NC(=O)OCc1ccccc1 (stereo not drawn) (Cbz-[Aib]-[ξF]-[Aib]-OMe)
inactive: [1] 18.9% | [2] 4.8% | [3] -6.2% | [4] 23.1% | [5] 12.4% | [6] -1.2%

CSC(=N)N
inactive: [1] -8.55% and -15.6% | [2] -18.2% and -17.4% | [3] -52.2% | [4] -46% | [5] 1.45% | [6] -2.95% and -29.8%

O=C(c1ccccc1)C(F)S(=O)(=O)O (stereo not drawn)
inactive: [1] -5.7% | [2] -7.75% | [3] -9.05% | [4] -25.8% | [5] 6.2% | [6] 16.9%

CO[C@@H]1C2=CC=CC=C[C@H]2n2c(=O)n(-c3ccccc3)c(=O)n21
inactive: [1] -10.2% | [2] 18.6% | [3] 18.4% | [4] -14.4% | [5] -1.15% | [6] 13.2%

NC(N)=NC(N)=Nc1ccc(S(=O)(=O)O)cc1
inactive: [1] -4.7% | [2] -26.9% | [3] -47% | [4] -22.7% | [5] -29.6% | [6] -11.8%

CCCCOC(=O)C(O)Cc1ccoc1 (stereo not drawn)
inactive: [1] 5.25% | [2] -33.9% | [3] -17.9% | [4] 12.9% | [5] -14.4% | [6] -14.4%

Cc1c2cc[n+](C)cc2c(C)c2c1oc1ccccc12
inactive: [2] 62.1% | [4] 55.9% | [6] -38%
active: [1] 82.5% | [3] 78.8% | [5] 75.1%

Cc1ccc([N+](=O)[O-])cc1N1C(=O)c2ccccc2C1=O
inactive: [1] 14.5% | [2] -13.6% | [3] 12.6% | [4] 8.2% | [5] 13.6% | [6] 13.2%

NC(=O)C1CC1
inactive: [1] -9.4% | [2] 2.25% | [3] -9.7% | [4] -7.7% | [5] 9.25% | [6] -4%

CN(C1=CC(=O)c2ccccc2C1=O)C1CCCCC1
inactive: [1] 14.1% | [2] 49.5% | [3] 37.4% | [4] -7.05% | [5] 63% | [6] 42.2%
